Assay [1] addresses Cytochrome P450 3A4 (Homo sapiens) (UniProt P08684). Nature of the assay: qHTS Assay for Inhibitors and Substrates of Cytochrome P450 3A4 (AID 884). Also: % is scaled to controls: 0 for no effect and ±100 for the full control effect; nearly all actives have a fitted effect of over 50% in size. The gist of the method:
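Luminescent readout of luciferin produced by CYP3A4 (20 nM) dealkylation of Luciferin-PPXE, 25 uM (its KM). NADPH-driven reaction ran 60 min at RT after 10 min compound preincubation; data scaled to 57 uM ketoconazole as 100% inhibition.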

A short description of assay [2]: Confirmation and Secondary Assay for Modulators of Hemoglobin Beta Chain Splicing at IVS2 654 locus (AID 910).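 Also: HeLa cells stably carrying EGFP split by mutant beta-globin IVS2-654 intron; per-well total GFP intensity by laser scanning cytometry after 2-day treatment; % of control where 0% means no effect.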 The gist of the method:
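Readout: per-well total peak green fluorescence (488 nm ex, 500–520 nm em) from objects 5–250 µm, reflecting correct splicing of an EGFP-654 reporter. Compounds were applied for 2 days at 37 °C to overnight-plated HeLa EGFP-654 cells; controls were DMSO and 500 nM IVS2-654 PNA.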

The nature of assay [3]: Confirmation and Secondary Assay for Modulators of Hemoglobin Beta Chain Splicing at IVS2 705 locus (AID 930).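 Also: HeLa cells stably expressing the EGFP-705 splicing reporter; GFP fluorescence per well restored by corrected splicing of the IVS2-705 intron in EGFP; % of control where 0% means no effect.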 An outline of the steps:
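Fluorescence gain (488 nm laser, 500-520 nm PMT) reflects restored correct splicing of a mutant IVS2-705 intron inside EGFP in stably transfected HeLa cells after 2-day compound treatment.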

The nature of assay [4]: qHTS Assay for Lipid Storage Modulators (AID 1519; calls by dose curve). The following applies: Drosophila S3 cells, BODIPY lipid droplet/cell ratio, laser cytometry, cells loaded with oleic acid; for activity change, negative = inhibition: at 57.5 µM (top of the series). The gist of the method:
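Cells seeded at 5,000 per well were treated with compounds over a concentration series and loaded with oleic acid (400 uM, as added). Lipid droplet fluorescence (488 nm excitation, 500-530 nm channel) was read by laser-scanning cytometry and normalized to 20 uM Triacsin C.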

Assay [5] addresses Bile acid receptor (Homo sapiens) (UniProt Q96RI1). Briefly: qHTS assay for small molecule antagonists of farnesoid X receptor signaling (AID 588526; calls by dose curve; also: % is scaled to controls: 0 for no effect and ±100 for the full control effect). The gist of the method: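 Beta-lactamase reporter antagonist mode: HEK293T FXR-UAS-bla cells, titrated compound, CDCA stimulation, 16 h 37 C, CCF4 dye 2 h RT. Data normalized to CDCA 50 uM and DMSO; Hill-fit IC50.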
Assay [6] addresses Glucocorticoid receptor (Homo sapiens) (UniProt P04150). Nature of the assay: qHTS assay for small molecule agonists of glucocorticoid receptor signaling (AID 588532; active = well fitted curve in the direction sought with a large enough effect in the signal ratio, with a control signal flat; the % refers to the signal ratio;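 also: 100% = dexamethasone at 0.1 µM and 0% = DMSO only wells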). The following applies: HeLa MMTV-bla, beta-lactamase ratio, agonist, 18 h; stronger effect = higher value; percent of dexamethasone control, DMSO zero. The gist of the method: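 Agonist-mode qHTS: GRE-driven beta-lactamase in HeLa cells exposed 18 h to titrated compounds (up to 92 uM), then CCF4 ratio read after 2 h at RT; Hill-fitted EC50, efficacy relative to 0.1 uM dexamethasone.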

Assay [7] shares this target. Nature of the assay: qHTS assay for small molecule antagonists of glucocorticoid receptor signaling (AID 588533; active = well fitted inhibition curve with a large enough effect in the signal ratio, with a control signal flat, not every such curve was filed as active; the % refers to the signal ratio;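 also: cells stimulated with 2 nM dexamethasone as agonist; % is scaled to controls: 0 for no effect and ±100 for the full control effect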). An outline of the steps:
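Antagonist-mode qHTS: compound titrations added to GRE-bla HeLa cells, then dexamethasone 2 nM final; 18 h, 37 C. CCF4 FRET fluorescence normalized to dexamethasone and DMSO; IC50 from Hill fit.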

Assay [8] has as its target Peroxisome proliferator-activated receptor delta (Homo sapiens) (UniProt Q03181). Nature of the assay: qHTS assay for small molecule agonists of peroxisome proliferator-activated receptor delta signaling (AID 588534; calls by dose curve;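 also: 0% = DMSO basal wells and 100% = positive control agonist at 10 µM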). The gist of the method: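 Titration series tested in agonist mode on beta-lactamase reporter cells; 18 hrs at 37 C after a 5 hr pre-incubation. Readout: CCF4 fluorescence, 2 hrs RT. Hill equation gives EC50 and maximal response.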

Assay [9] is described as follows: qHTS assay for small molecule antagonists of peroxisome proliferator-activated receptor delta signaling (AID 588535; active = well fitted inhibition curve with a large enough effect in the signal ratio, with a control signal flat, not every such curve was filed as active; the % refers to the signal ratio;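 as to max response: cells co-treated with a PPAR-delta agonist as stimulator during compound exposure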). The conditions noted are these: HEK293T PPARd-UAS-bla, beta-lactamase FRET ratio, 18 h; 460 nm channel. The gist of the method: (§1)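 Antagonist-mode qHTS using GeneBLAzer PPAR-delta-UAS-bla HEK293T cells; compound exposure 18 hrs at 37 C over a titration. Ratiometric CCF4 fluorescence at 460/530 nm; concentration-response points fitted to the Hill equation.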

Assay [10] addresses Peroxisome proliferator-activated receptor delta (Homo sapiens) (UniProt Q03181). The description is as above. An outline of the steps:
as §1

For assay [11], the target named is Peroxisome proliferator-activated receptor gamma (Homo sapiens) (UniProt P37231). Nature of the assay: qHTS assay for small molecule agonists of peroxisome proliferator-activated receptor gamma signaling (AID 588536; active = well fitted curve in the direction sought with a large enough effect in the signal ratio, with a control signal flat, not every such curve was filed as active; the % refers to the signal ratio;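 also: 0% = DMSO basal wells and 100% = rosiglitazone at 2 µM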). The gist of the method:
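Cells were plated and held 6–6.5 h at 37 C, then compounds were added as a titration series. After a further 16 h, CCF4 dye was loaded for 2 h at room temperature and emission at 460/530 nm recorded.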

Assay [12] has the same target. Nature of the assay: qHTS assay for small molecule antagonists of peroxisome proliferator-activated receptor gamma signaling (AID 588537; active = well fitted inhibition curve with a large enough effect in the signal ratio, with a control signal flat, not every such curve was filed as active; the % refers to the signal ratio;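 also: reporter cells co-stimulated with 50 nM rosiglitazone agonist during compound treatment; % of control where 0% means no effect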). The gist of the method: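 Cell-based beta-lactamase assay; GW9662 served as the antagonist control. Stimulation used rosiglitazone, final 50 nM, 16 h, 37 C.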
For assay [13], the target named is Vitamin D3 receptor (Homo sapiens) (UniProt P11473). Nature of the assay: qHTS assay for small molecule antagonists of vitamin D receptor signaling (AID 588541; calls by dose curve;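 also: receptor activated by calcitriol during compound treatment; % is scaled to controls: 0 for no effect and ±100 for the full control effect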). An outline of the steps: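 Antagonist-mode beta-lactamase reporter assay: HEK293T VDR-UAS-bla cells were exposed to titrated compound alongside 1-alpha,25-dihydroxyvitamin D3 at 3 nM final for 16 h. Values were normalized to the 50 nM agonist control and DMSO basal, with IC50 and efficacy from Hill equation fits.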
Chain of Vitamin D3 receptor (Homo sapiens) (P11473 whole entry, looked up): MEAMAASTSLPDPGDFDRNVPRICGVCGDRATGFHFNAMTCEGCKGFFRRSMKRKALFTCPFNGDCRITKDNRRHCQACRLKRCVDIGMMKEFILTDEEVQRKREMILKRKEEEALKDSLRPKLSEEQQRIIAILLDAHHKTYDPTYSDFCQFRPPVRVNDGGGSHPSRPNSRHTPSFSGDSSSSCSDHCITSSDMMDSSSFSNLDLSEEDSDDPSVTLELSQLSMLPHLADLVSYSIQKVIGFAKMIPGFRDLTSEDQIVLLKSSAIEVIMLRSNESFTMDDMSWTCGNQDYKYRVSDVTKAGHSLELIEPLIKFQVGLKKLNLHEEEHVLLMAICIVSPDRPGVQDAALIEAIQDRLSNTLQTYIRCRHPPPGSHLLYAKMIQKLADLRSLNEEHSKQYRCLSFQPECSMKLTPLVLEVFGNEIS

The target is the same in assay [14]. Briefly: qHTS assay for small molecule agonists of vitamin D receptor signaling (AID 588543; calls by dose curve;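 also: 0% = DMSO basal and 100% = reference agonist control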). An outline of the steps: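 GeneBLAzer VDR-UAS-bla HEK293T cells in 2% charcoal-stripped FBS medium were dosed with compound titrations for 16 h at 37 °C; CCF4 β-lactamase readout (405 nm ex, 460/530 nm em). EC50 and efficacy from Hill fits, normalized to 50 nM calcitriol (100%) and DMSO (0%).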

Assay [15] deals with Thyroid hormone receptor beta (Homo sapiens) (UniProt P10828). Nature of the assay: qHTS assay for small molecule agonists of thyroid hormone receptor beta signaling (AID 588545; calls by dose curve). The gist of the method: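 Cells (2500/well) were seeded, incubated 4 hrs at 37 C, dosed with a compound series, incubated 18 hrs, loaded with CCF4 dye for 2 hrs at RT, then read for fluorescence. Data were scaled between DMSO (0%) and 10 nM T3 (100%).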
Chain of Thyroid hormone receptor beta (Homo sapiens) (P10828 whole entry, looked up): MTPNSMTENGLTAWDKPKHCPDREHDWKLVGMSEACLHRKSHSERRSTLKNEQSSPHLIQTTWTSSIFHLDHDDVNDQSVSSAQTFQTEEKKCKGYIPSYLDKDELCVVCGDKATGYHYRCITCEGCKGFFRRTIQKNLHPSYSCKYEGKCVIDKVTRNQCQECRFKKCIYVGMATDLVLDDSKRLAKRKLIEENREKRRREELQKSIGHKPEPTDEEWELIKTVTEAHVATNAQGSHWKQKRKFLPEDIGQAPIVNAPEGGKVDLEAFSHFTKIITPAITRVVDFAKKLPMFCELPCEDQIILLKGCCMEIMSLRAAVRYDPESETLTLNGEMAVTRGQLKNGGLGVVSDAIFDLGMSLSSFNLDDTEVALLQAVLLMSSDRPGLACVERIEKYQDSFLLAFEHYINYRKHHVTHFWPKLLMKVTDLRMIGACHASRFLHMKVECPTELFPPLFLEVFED

For assay [16] the target is unchanged. Briefly: qHTS assay for small molecule antagonists of thyroid hormone receptor beta signaling (AID 588547; active = well fitted inhibition curve with a large enough effect in the signal ratio, with a control signal flat, not every such curve was filed as active; the % refers to the signal ratio;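 also: cells stimulated with 0.4 nM T3 agonist during compound exposure; % is scaled to controls: 0 for no effect and ±100 for the full control effect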). The following applies: TR-UAS-bla HEK293, beta-lactamase ratio, antagonist mode, 18 h. The gist of the method: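 Inhibition of T3-driven (0.4nM final) beta-lactamase reporter activity was measured over 0.59 nM to 92 uM compound after 18 h at 37 C. The cells were GripTite HEK293 TR-UAS-bla in charcoal/dextran-stripped serum, with CCF4 ratio read-out and IC50 from Hill fits.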

Assay [17] in a line: qHTS assay for small molecule activators of the p53 signaling pathway (AID 651743; active = well fitted activation curve with a large enough effect in the signal ratio, not every such curve was filed as active; the % refers to the signal ratio; also: % of control where 0% means no effect). The conditions noted are these: HCT-116 p53RE-bla, beta-lactamase FRET ratio, 16 h; activation: stronger effect = higher value. An outline of the steps: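 A beta-lactamase reporter under p53 response element control, stably carried by HCT-116 cells, reported pathway activation. Test compounds were applied for 16 hours at 37 C, and fluorescence was measured 2 hours after adding the B/G FRET substrate.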

Assay [18] can be described thus: qHTS assay for environmental chemicals that activate the Aryl hydrocarbon Receptor (AhR) signaling pathway (AID 651777). Also: % of control where 0% means no effect; nearly all actives have a fitted effect of over 15% in size. The conditions noted are these: 1A2-DRE human hepatoma cells, luciferase, 24 h; activation: stronger effect = higher value. An outline of the steps: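 Reporter gene assay: hepatoma cells with DRE/CYP1A2-luciferase, 24 hr compound incubation at 37 C, 5% CO2, luminescence after One-Glo (30 min, RT).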

The target of assay [19] is Peroxisome proliferator-activated receptor alpha (Homo sapiens) (UniProt Q07869). Nature of the assay: qHTS assay for small molecule agonists of the peroxisome proliferator-activated receptor alpha (PPARalpha) signaling pathway (AID 651778). Also: % of control where 0% means no effect. The following applies: PathHunter PPARalpha complementation, chemiluminescence, 6 h; stronger effect = higher value. An outline of the steps:
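Chemiluminescence from complemented enzyme reported PPARalpha activation in cells after 6 hr of compound treatment at 37 C. The detection reagent was incubated for 60 min at room temperature, and compounds were scored as agonists.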

Assay [20] in a line: qHTS assay for small molecule agonists of the antioxidant response element (ARE) signaling pathway measured by Nrf2-dependant transcriptional activity (AID 720636; active = well fitted curve in the direction sought with a large enough effect in the repeat runs; an effect the other way counts as inactive or inconclusive;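 also: HepG2 cells with an ARE-driven luciferase reporter; % of control where 0% means no effect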). The gist of the method: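 Nrf2-dependent transcription is measured in ARE-luc HepG2 cells: compound is applied for 16 hr at 37 C after a 6 hr attachment period, and luciferase activity is quantified by luminescence using ONE-Glo.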

The nature of assay [21]: qHTS assay for small molecule agonists of the antioxidant response element (ARE) signaling pathway measured by Nrf2-dependant transcriptional activity - cell viability counter screen (AID 720653; active = well fitted curve in the direction sought with a large enough effect in the repeat runs; an effect the other way counts as inactive or inconclusive; also: % is scaled to controls: 0 for no effect and ±100 for the full control effect). The following applies: ARE-bla HepG2 viability, CellTiter-Glo ATP luminescence, 16 h; stronger effect = lower value. An outline of the steps:
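Cytotoxicity counter screen: intracellular ATP quantified by CellTiter-Glo luminescence in the same ARE-bla HepG2 plates, after 16 h compound exposure and a 2 h beta-lactamase substrate step.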

Assay [22] in a line: qHTS assay for cell viability of HEK293 cells (AID 743288). Also: % is scaled to controls: 0 for no effect and ±100 for the full control effect; nearly all actives have a fitted effect of over 50% in size. The following applies: ATP luminescence (CellTiter-Glo), 18 h; max response: stronger effect = lower value. The gist of the method: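 After 18 h compound exposure at 37 C, parental HEK293 cells (2,000/well) are lysed with CellTiter-Glo and luminescence is read following 30 min at room temperature.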
The target in assay [23] is Ubiquitin carboxyl-terminal hydrolase 1 (Homo sapiens) (UniProt O94782). Briefly: Inhibitors of USP1/UAF1: Pilot qHTS (AID 504865).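 Also: rhodamine fluorescence freed from ubiquitin-rhodamine substrate followed over time; top concentration of the series differs between compounds; % is scaled to controls: 0 for no effect and ±100 for the full control effect; nearly all actives have a fitted effect of over 35% in size.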 The gist of the method:
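USP1/UAF1 complex (1nM) preincubated with compound 15 min at room temperature, then Ub-Rho substrate (150nM final) added. Fluorescence read kinetically at 480/540 nm, 6 reads every 60 seconds. Buffer: 50mM HEPES pH 7.8, 0.5mM EDTA, 0.1 mg/ml BSA, 1mM TCEP, 0.01% Tween-20.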

Setting [24] is: measured here: cell count channel max response.
Setting [25] is: measured here: lipid channel max response.

Results filed as inconclusive are left out. Calls of active or inactive are those of the source. Unless noted, calls follow the shape of the dose curve; as a rule, active = well fitted curve in the direction sought with a large enough effect; inconclusive = small, poorly fitted or top-dose-only effect, or another doubt; inactive = no such curve, though single readings can be large; an effect the other way counts as inactive or inconclusive.

Chain of Glucocorticoid receptor (Homo sapiens) (P04150 whole entry, looked up): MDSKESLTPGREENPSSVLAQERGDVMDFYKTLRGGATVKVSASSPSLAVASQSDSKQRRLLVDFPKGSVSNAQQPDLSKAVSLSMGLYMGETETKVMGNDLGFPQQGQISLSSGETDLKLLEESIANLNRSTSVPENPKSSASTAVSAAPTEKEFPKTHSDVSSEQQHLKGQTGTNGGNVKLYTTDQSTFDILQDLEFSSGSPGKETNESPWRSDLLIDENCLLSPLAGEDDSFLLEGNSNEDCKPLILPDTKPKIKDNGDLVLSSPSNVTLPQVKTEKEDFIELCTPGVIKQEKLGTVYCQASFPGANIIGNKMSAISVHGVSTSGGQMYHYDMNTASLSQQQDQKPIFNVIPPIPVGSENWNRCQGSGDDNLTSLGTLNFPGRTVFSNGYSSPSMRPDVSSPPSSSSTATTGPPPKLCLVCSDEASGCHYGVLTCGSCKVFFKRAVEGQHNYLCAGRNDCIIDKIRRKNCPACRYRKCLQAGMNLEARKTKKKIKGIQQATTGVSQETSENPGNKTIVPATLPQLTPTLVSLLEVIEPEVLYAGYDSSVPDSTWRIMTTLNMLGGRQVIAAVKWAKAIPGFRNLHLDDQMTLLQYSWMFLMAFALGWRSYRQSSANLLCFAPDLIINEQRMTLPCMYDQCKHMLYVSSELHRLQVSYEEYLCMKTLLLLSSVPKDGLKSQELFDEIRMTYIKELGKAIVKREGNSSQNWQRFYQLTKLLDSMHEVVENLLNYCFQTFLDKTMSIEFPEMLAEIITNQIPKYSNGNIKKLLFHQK
Chain of Peroxisome proliferator-activated receptor gamma (Homo sapiens) (P37231 whole entry, looked up): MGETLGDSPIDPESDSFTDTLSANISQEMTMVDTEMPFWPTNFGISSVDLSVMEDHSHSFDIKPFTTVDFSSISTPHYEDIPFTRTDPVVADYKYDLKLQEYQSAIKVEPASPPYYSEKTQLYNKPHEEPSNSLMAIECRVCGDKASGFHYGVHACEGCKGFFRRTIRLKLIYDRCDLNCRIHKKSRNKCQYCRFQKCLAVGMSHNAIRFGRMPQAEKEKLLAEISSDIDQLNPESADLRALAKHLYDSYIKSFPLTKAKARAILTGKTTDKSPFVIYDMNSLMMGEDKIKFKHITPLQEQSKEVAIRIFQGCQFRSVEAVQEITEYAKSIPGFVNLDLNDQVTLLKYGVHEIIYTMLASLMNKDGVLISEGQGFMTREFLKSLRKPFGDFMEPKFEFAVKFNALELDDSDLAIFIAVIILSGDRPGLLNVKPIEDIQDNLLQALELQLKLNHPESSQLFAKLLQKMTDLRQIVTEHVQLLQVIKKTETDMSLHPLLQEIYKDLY
Chain of Peroxisome proliferator-activated receptor delta (Homo sapiens) (Q03181 whole entry, looked up): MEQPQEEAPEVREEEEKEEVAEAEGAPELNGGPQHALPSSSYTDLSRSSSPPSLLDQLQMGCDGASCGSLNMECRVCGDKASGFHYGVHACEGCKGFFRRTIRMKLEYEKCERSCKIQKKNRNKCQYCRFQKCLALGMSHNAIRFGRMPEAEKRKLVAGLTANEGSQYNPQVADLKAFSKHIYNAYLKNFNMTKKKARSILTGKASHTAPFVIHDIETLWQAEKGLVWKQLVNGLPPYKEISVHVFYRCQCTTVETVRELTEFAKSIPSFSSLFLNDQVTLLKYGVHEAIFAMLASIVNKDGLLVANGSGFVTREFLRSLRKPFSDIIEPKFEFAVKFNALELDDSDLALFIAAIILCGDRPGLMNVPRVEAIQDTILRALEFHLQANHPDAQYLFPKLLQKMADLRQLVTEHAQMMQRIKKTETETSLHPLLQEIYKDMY
Chain of Peroxisome proliferator-activated receptor alpha (Homo sapiens) (Q07869 whole entry, looked up): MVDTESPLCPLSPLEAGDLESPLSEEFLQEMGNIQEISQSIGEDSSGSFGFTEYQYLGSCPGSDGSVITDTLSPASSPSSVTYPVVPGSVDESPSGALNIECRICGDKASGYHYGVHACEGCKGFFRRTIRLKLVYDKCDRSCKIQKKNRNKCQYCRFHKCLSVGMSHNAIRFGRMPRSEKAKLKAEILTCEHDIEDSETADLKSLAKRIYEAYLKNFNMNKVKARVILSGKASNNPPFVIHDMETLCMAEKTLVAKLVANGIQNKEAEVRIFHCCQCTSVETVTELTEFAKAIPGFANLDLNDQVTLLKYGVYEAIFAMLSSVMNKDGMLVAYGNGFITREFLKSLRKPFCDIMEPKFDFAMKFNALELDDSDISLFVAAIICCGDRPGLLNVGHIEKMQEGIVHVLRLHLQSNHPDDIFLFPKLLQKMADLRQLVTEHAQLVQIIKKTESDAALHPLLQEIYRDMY
Chain of Ubiquitin carboxyl-terminal hydrolase 1 (Homo sapiens) (O94782 whole entry, looked up): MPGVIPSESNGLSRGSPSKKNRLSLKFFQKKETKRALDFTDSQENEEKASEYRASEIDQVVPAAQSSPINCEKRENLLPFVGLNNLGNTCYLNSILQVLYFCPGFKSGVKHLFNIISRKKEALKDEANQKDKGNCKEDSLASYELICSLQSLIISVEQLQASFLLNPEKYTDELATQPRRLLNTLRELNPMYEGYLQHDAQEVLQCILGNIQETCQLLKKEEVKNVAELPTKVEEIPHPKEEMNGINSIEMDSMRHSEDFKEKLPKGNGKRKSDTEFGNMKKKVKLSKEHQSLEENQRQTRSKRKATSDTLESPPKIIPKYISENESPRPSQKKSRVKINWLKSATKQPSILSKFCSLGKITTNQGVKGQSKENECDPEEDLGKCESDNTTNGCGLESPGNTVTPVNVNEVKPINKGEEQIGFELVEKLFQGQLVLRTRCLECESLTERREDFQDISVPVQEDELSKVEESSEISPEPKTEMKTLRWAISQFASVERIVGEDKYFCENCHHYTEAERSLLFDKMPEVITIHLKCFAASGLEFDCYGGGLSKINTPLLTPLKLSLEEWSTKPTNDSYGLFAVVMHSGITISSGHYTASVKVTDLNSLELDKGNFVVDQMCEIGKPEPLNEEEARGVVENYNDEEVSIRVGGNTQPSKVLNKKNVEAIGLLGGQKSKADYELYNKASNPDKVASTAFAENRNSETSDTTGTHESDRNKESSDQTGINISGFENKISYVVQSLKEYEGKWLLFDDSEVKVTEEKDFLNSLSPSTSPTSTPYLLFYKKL
Chain of Cytochrome P450 3A4 (Homo sapiens) (P08684 whole entry, looked up): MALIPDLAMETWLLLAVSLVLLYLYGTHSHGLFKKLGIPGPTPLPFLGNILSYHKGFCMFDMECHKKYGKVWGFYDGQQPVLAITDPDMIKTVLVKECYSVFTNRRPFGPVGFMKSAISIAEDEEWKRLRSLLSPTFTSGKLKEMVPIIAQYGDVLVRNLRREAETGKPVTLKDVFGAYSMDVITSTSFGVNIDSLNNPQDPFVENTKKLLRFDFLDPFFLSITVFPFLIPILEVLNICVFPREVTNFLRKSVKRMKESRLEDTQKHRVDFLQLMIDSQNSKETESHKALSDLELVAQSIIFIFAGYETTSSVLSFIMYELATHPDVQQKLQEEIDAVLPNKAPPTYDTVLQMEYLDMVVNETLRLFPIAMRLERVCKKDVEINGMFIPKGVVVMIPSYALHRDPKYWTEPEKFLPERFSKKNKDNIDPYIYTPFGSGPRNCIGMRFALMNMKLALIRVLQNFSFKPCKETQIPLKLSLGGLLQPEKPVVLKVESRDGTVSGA
Chain of Bile acid receptor (Homo sapiens) (Q96RI1 whole entry, looked up): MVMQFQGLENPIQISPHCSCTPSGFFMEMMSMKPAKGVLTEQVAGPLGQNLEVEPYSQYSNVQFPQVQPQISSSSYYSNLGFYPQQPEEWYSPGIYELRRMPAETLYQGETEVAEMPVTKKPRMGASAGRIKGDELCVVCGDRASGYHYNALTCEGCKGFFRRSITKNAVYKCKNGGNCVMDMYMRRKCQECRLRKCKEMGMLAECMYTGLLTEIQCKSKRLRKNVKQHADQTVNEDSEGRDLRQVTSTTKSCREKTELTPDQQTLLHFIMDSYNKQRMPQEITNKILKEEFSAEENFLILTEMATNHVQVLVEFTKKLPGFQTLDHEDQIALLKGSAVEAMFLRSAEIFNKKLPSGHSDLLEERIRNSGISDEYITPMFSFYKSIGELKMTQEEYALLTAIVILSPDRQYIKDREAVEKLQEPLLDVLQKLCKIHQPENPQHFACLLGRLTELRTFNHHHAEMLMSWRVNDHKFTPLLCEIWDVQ

Consider `CCCCSP(=O)(SCCCC)SCCCC`, for which the Potency entry in assay [1], in [2], in [3], in assay [7], in assay [10] and in assay [12] was “inactive” throughout. The activity change, negative = inhibition in assay [4] was 12.5% (inactive). The max response in [4] (setting [24]) was 36.8%; in assay [4] (setting [25]), 52%; in assay [9] it was -5.76%; in assay [19], 3.39% (inactive); in [21] it was 12.3% (inactive); in assay [22], -3.57% (inactive). For the same compound, the compound was classed as inactive in [5], in assay [8], in assay [11], in [13], in [14] and in assay [15]. In assay [20], the compound was called inactive. Further, the activation is -15% (inactive) in assay [6], -2.51% (inactive) in assay [17] and -2.91% (inactive) in [18]. The activity change % (negative = inhibition) in assay [16] was -17.4% (inactive).
For the compound `O=C1CC2OCC=C3CN4CC[C@@]56c7ccccc7N1C5C2C3CC46` (stereo not given in full), the Potency entry in assay [2], in assay [3] and in assay [23] was “inactive” throughout. Moreover, the activity change, negative = inhibition in [4] was -0.509% (inactive). For the same compound, the max response in [4] (setting [24]) was 17.9%; in assay [4] (setting [25]), 21.5%.

The values are drawn from PubChem BioAssay (NCATS).
